Source: PubChem BioAssay (National Center for Advancing Translational Sciences (NCATS))
Shown are actives, neighbours in structure and some others; about 19% of the full set was active somewhere.
TDP1 cell noCPT = qHTS for Inhibitors of human tyrosyl-DNA phosphodiesterase 1 (TDP1): qHTS in cells in absence of CPT; Potency, µM (doses to about 46.2 µM), inactives show at the top dose activity change, negative = growth inhibition, usual class: inhibitors; DT40 Tdp1-/- hTDP1 cells, no CPT, ATP luminescence, 48 h; AID 686978, 2013; actives 15% (n = 420,000); also: potency is read from the fitted curve at half-maximal effect; nearly all actives have a fitted effect of over 55% in size
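DT40 Tdp1-/-;hTDP1 cells, no CPT (DMSO vehicle only), 400 cells/well; compounds pin-transferred; ≥48 hr, 37 °C; CellTiter-Glo 30 min RT dark, luminescence read.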
IL1B secr inh = inhibitors of inflammasome signaling (IL-1 beta secretion); activity change, % at 57.5 µM; THP-1 LPS/ATP IL-1B secretion, AlphaLISA, 16 h; stronger effect = lower value; actives 4.7% (n = 360,000); in the data active = activity change below about -50%; inconclusive = mostly about -30% to -49%
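Secreted IL-1B measured by AlphaLISA bead assay after 16 h compound exposure of THP-1 cells; compounds (final up to 57.5 uM) added 1 h before LPS (250 ng/mL) and ATP (1.25 mM) stimulation; lower signal means less secretion.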
uPA generation = cell surface uPA generation inhibition | cell surface uPA generation assay, qHTS | Potency, µM (highest dose often 38.3 µM), for inactives: at the highest dose activity change, negative = inhibition, actives largely listed as inhibitors | actives 0.31% (n = 330,000) | AID 540303; active = well fitted inhibition curve with a large enough effect; inconclusive = small, poorly fitted or top-dose-only effect; inactive = no such curve, though single readings can be large or run the other way; tested in mouse RAW 264.7 cells; also: potency is read from the fitted curve at half-maximal effect; nearly all actives have a fitted effect of over 55% in size
DT40 TDP1 CPT = DT40-hTDP1 cell growth loss with CPT. chicken DT40 Tdp1-/-;hTDP1 cells + 20 nM CPT, ATP luminescence, 48 h. Potency, µM (highest dose often 46.2 µM), for the others: at the top dose activity change, negative = growth inhibition, most hits filed as inhibitors. actives 12% (n = 420,000); also: potency is read from the fitted curve at half-maximal effect; nearly all actives have a fitted effect of over 55% in size
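Chicken DT40 Tdp1-/- cells complemented with human TDP1, 400 cells/well, exposed to compounds plus 20 nM camptothecin for at least 48 h at 37 C; viability read as ATP content by CellTiter-Glo luminescence.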
HT1080 IDH1KD tx = toxicity to HT-1080 IDH1 knockdown cells (counter line); HT-1080 IDH1 knockdown viability, ATP luminescence, 48 h; Potency, µM (titrated, usually from 46.1 µM), for the others: at the top dose activity, negative = toxicity, hits mostly cytotoxic; actives 2% (n = 360,000);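 also: potency is read from the fitted curve at half-maximal effect; 0% = DMSO wells and -100% = cell-free medium wells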
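In this qHTS, HT-1080 cells depleted of IDH1 are exposed for 48 h at 37 °C to compound titrations. Toxicity is scored from CellTiter-Glo luminescence, with DMSO as full viability and medium alone as none.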
HT1080NT lethal = kills 2HG-producing HT-1080-NT fibrosarcoma cells; actives 1.6% (n = 360,000); AID 686970; Potency, µM (top dose mostly 46.1 µM), for the others: at the top dose activity, negative = less viability, most hits filed as cytotoxic; HT-1080-NT fibrosarcoma viability, CellTiter-Glo ATP luminescence, 48 h;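 also: NT is the 2HG producing partner of a matched IDH1 knockdown line; potency is read from the fitted curve at half-maximal effect; 0% = DMSO-treated cells and -100% = media-only wells without cells; nearly all actives have a fitted effect of over 55% in size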
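Read-out is CellTiter-Glo luminescence after 10 minutes at room temperature, following 48 hours' compound treatment of HT-1080-NT cells (750 cells/well, RPMI, 5% FBS, 37 degrees C).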
* = called active by the depositor; ? = inconclusive; / = no result given; [ ] = dose if it differs, or a comment. Unless noted, calls follow the shape of the dose curve; as a rule, active = well fitted curve in the direction sought with a large enough effect; inconclusive = small, poorly fitted or top-dose-only effect, or another doubt; inactive = no such curve, though single readings can be large; an effect the other way counts as inactive or inconclusive. Unless noted, % is scaled to controls: 0 for no effect and ±100 for the full control effect.

SMILES	TDP1 cell noCPT	IL1B secr inh	uPA generation	DT40 TDP1 CPT	HT1080 IDH1KD tx	HT1080NT lethal
C/C(=N\NC(=O)c1c[nH]c2ccccc12)c1ccc(C)s1	12%	11	0%	3%	-7%	0%
COC(=O)c1ccccc1NC(=O)CSc1nc2ccsc2c(=O)n1CCC(C)C	-2%	/	/	1%	/	/
Cc1nn(CC(C)C)c(Cl)c1C(=O)N(C)CC(=O)Nc1ccc(Cl)cc1	?	12	/	?	-19%	-7%
Cc1cc(C)c(C)c(S(=O)(=O)NC2CCN(Cc3ccccc3)CC2)c1C	?	-73*	2%	?	16µM*	?
COc1ccc(Cl)cc1C(=O)NCC(=O)OCc1ccccc1	-15%	19	1%	1%	10%	17%
C=CCN(c1ccccc1)S(=O)(=O)c1cccc(C(=O)O)c1	-6%	-7	1%	1%	11%	9%
CCc1ccc(NC(=O)CSc2nnc(-c3ccco3)o2)cc1	0%	5	2%	-15%	11%	0%
COc1ccc2cc(C3CC=C(CO)CN3S(=O)(=O)c3ccccc3[N+](=O)[O-])n(C(=O)OC(C)(C)C)c2c1 (stereo not given)	21µM*	-17	/	23µM*	?	?
O=C(c1cnc2n(c1=O)CCS2)N1CCN(C(c2ccccc2)c2ccc(Cl)cc2)CC1 (stereo not given)	21µM*	-21	2%	12µM*	-15%	-30%
Cn1c(=O)[nH]c(=O)c2c1nc(Br)n2CC(O)COc1ccccc1 (stereo not given)	-18%	9	-5%	-1%	3%	2%
Cc1ncc(CO)c(/C=N/NC(=O)c2ccoc2C)c1O	?	62	-3%	?	-19%	-5%
N#Cc1ccc(S(=O)(=O)N2CCN(c3nc(-c4ccccc4)nc4ccccc34)CC2)cc1	?	/	/	-15%	25%	22%
CCc1nc(N2CCC3(CC2)OCCO3)c2nnn(Cc3ccccc3)c2n1	?	?	1%	-15%	-1%	-1%
Cc1cccc(C)c1NC(=O)Cc1cccs1	-4%	11	0%	0%	1%	12%
COC(=O)c1ccc(NC(=O)CCn2cccn2)cc1	-5%	/	/	7%	/	/
COc1cc(CN2CCC(C(=O)NCC(C)(C)CN(C)C)CC2)ccc1OCc1ccccc1	?	-9	26%	6.5µM*	-22%	?
COc1ccc(-c2oc3ccc(-c4cc(OC)c(OC)c(OC)c4)cc3c2-c2ccc(OC)cc2)cc1	?	-1	1%	?	-4%	22%
CCOC(=O)c1c(CSc2cccs2)n(C)c2cc(Br)c(O)c(CN(C)C)c12	18µM*	-54*	1%	16µM*	?	-18%
NS(=O)(=O)c1cc(C(=O)OCC(=O)N2CCc3ccccc3C2)ccc1Cl	-15%	26	-3%	-17%	-6%	-1%
CN1CCN(/N=C/c2ccc(-c3ccc([N+](=O)[O-])cc3Cl)o2)CC1	?	-81*	-1%	-13%	?	?
Clc1ccc(CNCCCSc2ncccn2)cc1Cl	?	-62*	-2%	?	-13%	-11%
Cc1ccc(NC(=O)CN2C(=O)NC3(CCCCCCC3)C2=O)cc1C	?	4	-11%	9.2µM*	-8%	-6%
O=C(CCNS(=O)(=O)c1ccc2nsnc2c1)N1CCN(c2ccncc2)CC1	16µM*	-5	7%	?	2%	-2%
COc1ccc(NC(=O)Cn2nnc3sc4c(c3c2=O)CCC(C)C4)c(OC)c1 (stereo not given)	-16%	/	/	-27%	/	/
CCOC(=O)/C=C/C(=O)Nc1ccc(S(=O)(=O)N2CCc3ccccc32)cc1	15µM*	?	?	23µM*	-10%	-8%
SMILES	TDP1 cell noCPT	IL1B secr inh	uPA generation	DT40 TDP1 CPT	HT1080 IDH1KD tx	HT1080NT lethal
C[C@@H]1CCC[C@H](C)N1Cc1nc(Cc2ccccc2Cl)no1	?	23	2%	15µM*	0%	11%
CCOc1ccc(NC(=O)Nc2cc(-c3ccccc3)sc2C(=O)OC)cc1	?	-18	11%	?	-28%	-22%
N#CCCn1c(=O)c(-c2ccc(Cl)cc2)nc2cnc(N3CCNCC3)nc21	?	/	/	7.3µM*	/	/
COc1ccc(CNC(=O)CN(c2ccccc2OC)S(=O)(=O)c2cccs2)cc1	?	-4	3%	16µM*	0%	-1%
Oc1ccccc1Nc1nc(NCc2ccco2)c2ccccc2n1	21µM*	-63*	7%	16µM*	-6%	-13%
Cc1sc2nc(CN3CCOCC3)nc(NS(=O)(=O)c3cc(Cl)ccc3Cl)c2c1C	7%	46	1%	-2%	-1%	-4%
NNc1ccccc1C(F)(F)F	9%	12	-4%	4%	-1%	-9%
Cc1ccc(S(=O)(=O)N2CCOCC2)cc1NC(=O)COC(=O)c1cnc(Cl)c(Cl)c1	-12%	-87*	-1%	-8%	0%	1%
Cc1ccccc1C(=O)NCC(=O)OC(C)C(=O)NCc1ccco1 (stereo not given)	5%	-9	-4%	0%	0%	2%
COc1ccc(-c2sc(Nc3ccccc3)n[n+]2-c2ccc(F)cc2)cc1Br	18µM*	?	15%	5.8µM*	-24%	?
NC(C(=O)O)C(CC(=O)O)c1ccc(Cl)cc1 (stereo not given)	1%	/	/	-1%	/	/
CN(C(=O)c1ccc(NC(=O)Cc2ccc(NC(=O)C3CCN(C(=O)C4CCCC4)CC3)cc2)cc1)C1CC1	?	-71*	5%	?	-8%	-3%
COc1cccc(NC(=O)C2CC(=O)N(Cc3ccco3)C2)c1 (stereo not given)	21%	56	?	3%	-2%	-1%
NS(=O)(=O)c1ccc(N=Nc2c(-c3ccccc3)[nH]n(-c3nc(-c4ccccc4)cs3)c2=O)cc1	3.3µM*	?	-6%	9.2µM*	-7%	-2%
CCc1ccc2c(c1)NC(=O)C2(C)Cc1ccc(C(F)(F)F)nc1 (stereo not given)	?	15	/	?	14%	5%
CC(C)CN(C(=O)COC(=O)c1cccc2ccccc12)c1c(N)n(Cc2ccccc2)c(=O)[nH]c1=O	16µM*	-2	-19%	?	1%	0%
O=C(c1cc2nc(-c3ccco3)cc(C(F)(F)F)n2n1)N1CCc2ccccc2C1	23µM*	6	5%	?	-8%	-4%
CN(C)c1ccc(NC(=S)NC23CC4CC(CC(C4)C2)C3)cc1	?	21	3%	29µM*	0%	3%
S=c1[nH]nc(-c2cccc(Cl)c2)n1/N=C/c1ccc(-c2ccccc2Br)o1	?	25	20%	?	4%	6%
CCCCc1c(C)nn(-c2nnc3c4ccccc4n(C)c3n2)c1C	23µM*	13	-4%	23µM*	-3%	-20%
